sEH inh: blocks human soluble epoxide hydrolase activity | recombinant human sEH enzymatic activity assay | inhibition, % at 2 µM | 91,000 tested, 0.34% active | AID 707; in the data active = inhibition above about 80%
PLK1 PBD inh: Plk1 (human) PBD binding inhibition | 97,000 tested, 0.13% active | inhibition, %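 (tested at about 20 µM)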 | AID 693 | P53350 | Plk1 PBD phosphopeptide binding, fluorescence polarization; in the data active = inhibition above about 34%, passing the limit was not always enough
PLK1 inh: PLK1 (human) kinase inhibition; inhibition, % at 10 µM; recombinant PLK1 kinase, TR-FRET peptide phosphorylation; 97,000 tested, 0.53% active; P53350;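 active = inhibition of 50% or more in the single-concentration screen; inactive = inhibition below 50%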
Pyk2 oligo antag: antagonists of human Pyk2 oligomerization. Q293 cells, Pyk2 FERM NanoBiT luminescence; hits give low values. 99,000 tested, 0.83% active. z-score (the deposit names both 25 µM and 10 µM);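 active = Z-score of -3 or lower, scaled per plate to the spread of control and sample wells; inactive = z-score above -3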;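 note: negative z-score means lost luminescence so less FERM oligomerization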
sEH act: soluble epoxide hydrolase (human) activation. AID 717. purified human sEH enzymatic activity, activator screen. P34913. 91,000 tested, 0.04% active. activation, % at 2 µM; in the data active = activation above about 37%
A number is an active result; n = inactive; x = not tested or not shown. Shown are actives, neighbours in structure and some others; about 1.6% of the full set was active somewhere.

SMILES | sEH inh | PLK1 PBD inh | PLK1 inh | Pyk2 oligo antag | sEH act
CC(=O)c1cccc(NC(=O)COc2ccc(S(=O)(=O)N3CCCCC3)cc2)c1 | n | n | n | n | n
C=C(C)COc1ccc(-c2nc(N)ncc2Oc2ccccc2OCC)c(O)c1 | n | n | n | -4.5 | n
COc1ccc(OC)c(C2=Nn3c(nnc3-c3cc(OC)c(OC)c(OC)c3)SC2)c1 | n | n | n | -3.1 | n
CC(=O)c1ccc(OCC(O)CN2CCN(c3ccccn3)CC2)cc1 (stereo unspecified) | x | n | 69 | x | x
CCOc1cc(S(=O)(=O)NCc2ccco2)c(OCC)cc1-n1cnnn1 | n | n | n | n | n
CCN1C(=O)N(CC)C2C1N(C(C)=O)C(=O)N2C(C)=O (stereo unspecified) | n | n | n | n | n
CC(=O)Nc1cc(C(=O)OCC(=O)c2ccc(Cl)cc2Cl)ccc1C | n | n | n | n | n
Cc1sc2nc(CN(C(=O)NC3CCCCC3)C3CCCC3)[nH]c(=O)c2c1C | n | n | n | n | n
CC(C)Cn1c(-c2csc3c2CCCC3)n[nH]c1=S | n | n | n | n | n
COC(=O)c1ccc(N2CCC(c3cc(-c4ccc(OC)cc4)n[nH]3)CC2)c([N+](=O)[O-])c1 | n | n | n | n | n
COc1ccc(S(=O)(=O)Nc2ccc(S(=O)(=O)N3CCCCC3)cc2)cc1C | n | n | n | -3.3 | n
Cc1ccc(-c2nc(CS(=O)CC(=O)NCc3ccc(Cl)cc3)c(C)o2)cc1 (stereo unspecified) | x | n | 69.0 | x | x
O=C(NC1CCCCC1)C(c1ccc(F)cc1)N(C(=O)c1cccs1)c1ccc2c(c1)OCO2 (stereo unspecified) | n | n | n | n | n
CCCCOC(=O)n1c(=O)oc2cc(S(=O)(=O)N3CCCCC3)ccc21 | n | n | n | -3.1 | n
CCOC(=O)c1ccc(N2C(=O)c3n[nH]c(C)c3C2c2ccccn2)cc1 (stereo unspecified) | n | n | n | x | n
Cc1[nH]nc2c1C(c1ccc(F)cc1)C(C#N)=C(N)O2 (stereo unspecified) | n | n | 57 | n | n
CNc1oc(-c2ccc(Cl)cc2)nc1P(=O)(c1ccccc1)c1ccccc1 | n | n | n | n | n
CCc1nnc(NC(=O)C(=O)NCCOC(=O)c2ccccc2)s1 | n | n | n | n | n
O=C(COC(=O)c1c[nH]c(=O)[nH]c1=O)NCc1ccccc1 | n | n | n | n | n
CC1=C(C(=O)OC2CCCCC2)C(c2ccco2)C2=C(CC(C)(C)CC2=O)N1 (stereo unspecified) | n | n | n | -3.3 | n
N#CCSc1nc(Nc2ccc3c(c2)OCO3)c2ccccc2n1 | n | n | n | -4.19 | n
NC(=O)c1ccccc1NC(=O)/C=C/c1cccc(Cl)c1 | n | n | n | -3.23 | n
Oc1ccc(Nc2nc3ccccc3nc2Nc2ccc(O)cc2)cc1 | n | n | n | -4.4 | n
COc1ccc(/C=N/NC(=O)c2ccn[nH]2)cc1COc1ccc(F)cc1 | n | n | n | -3.16 | n
Cc1cc(NS(=O)(=O)c2ccc(Nc3nc(-c4sc(NC(=O)c5ccccc5)nc4C)cs3)cc2)no1 | 94 | n | n | x | n
SMILES | sEH inh | PLK1 PBD inh | PLK1 inh | Pyk2 oligo antag | sEH act
COc1ccc(N2CCC(CNC(=O)Nc3cccc(OC)c3)C2)cc1 (stereo unspecified) | 85.8 | n | n | n | n
O=C(NCc1ccc2c(c1)OCO2)C1CCC(CNS(=O)(=O)c2cccc3nsnc23)CC1 (stereo unspecified) | 94 | n | n | x | n
CC(C)OC(=O)CSc1nnc(SCc2cccc3ccccc23)s1 | n | n | n | n | n
CC(C)C(=O)Nc1cccc(C(=O)OCC(=O)c2ccc(Cl)cc2Cl)c1 | n | n | n | -3.54 | n
CCOC(=O)CSc1nc2ccccc2c(=O)n1CC1CCC(C(=O)NCc2ccco2)CC1 (stereo unspecified) | 82 | n | n | n | n
CCCC(=O)N1CCN(c2ccc(NC(=O)c3cc4ccccc4o3)cc2Cl)CC1 | n | n | n | n | n
CCc1c(C#N)c(SCCC(=O)Nc2ccc(F)cc2)nc2c1C(=O)CC(C)(C)C2 | n | n | n | -3.23 | n
Cn1c(-c2ccc(C=O)s2)nc2c3ccccc3c3ccccc3c21 | n | n | n | -3.59 | n
CCN(CC)S(=O)(=O)c1cccc(C(=O)N[C@H](C(=O)O)C(C)C)c1 | n | n | n | n | n
Cc1cc(N2CCN(c3ccccc3)CC2)nc(-n2nc(C)cc2C)n1 | n | n | n | n | n
O=C(COc1ccccc1)N1CCN(C(=O)c2ccco2)CC1 | n | n | n | n | n
COc1cc(C2CC(=O)c3cnc(NC(=O)COc4ccccc4)nc3C2)cc(OC)c1OC (stereo unspecified) | n | n | n | -3.08 | n
CC(Oc1ncnc2ccccc12)C(=O)Nc1cccc(S(=O)(=O)N2CCOCC2)c1 (stereo unspecified) | x | x | x | n | x
